Results filed as inconclusive are left out. Active and inactive are the calls of the source. Calls follow the shape of the dose curve; as a rule, active = well fitted curve in the direction sought with a large enough effect; inconclusive = small, poorly fitted or top-dose-only effect, or another doubt; inactive = no such curve, though single readings can be large; an effect the other way counts as inactive or inconclusive.
What was measured:
[1] = HPAF-II 24hr Apoptosis Induction qHTS against the NCATS CANVASS Library (AID 1347356)
Procedure, shortened: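 500 HPAF-II cells/well; compounds in 11-pnt qHTS; 24 h, 37 C/5% CO2; Caspase-Glo 3/7 added, 15 min RT dark; luminescence read. Doxorubicin control.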

[2] = HEK293 18hr Apoptosis Induction qHTS against the NCATS CANVASS Library (AID 1347357); also: potency is read from the fitted curve at half-maximal effect
Procedure, shortened: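 Cells seeded at 500/well in DMEM + 10% FBS. Compounds pinned, 11 concentrations. 18 h, 37 degrees C/5% CO2. Caspase-Glo 3/7 added, 15 min RT dark, luminescence read.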

[3] = HPAF-II 12hr Apoptosis Induction qHTS against the NCATS CANVASS Library (AID 1347358)
Procedure, shortened: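 Caspase-Glo 3/7 luminescence (DEVD substrate) reports caspase activity in HPAF-II cells after 12 h compound treatment at 37 degrees C. Compounds were tested in an 11-point series. Doxorubicin served as control.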

[4] = HEK293 24hr Apoptosis Induction qHTS against the NCATS CANVASS Library (AID 1347359); also: potency is read from the fitted curve at half-maximal effect
Procedure, shortened: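 HEK293 cells (500/well, DMEM + 10% FBS) were exposed to compounds in an 11-point series for 24 hours at 37 degrees C, then caspase-3/7 activity was read by Caspase-Glo DEVD luciferase luminescence after 15 min.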

[5] = HPAF-II 18hr Apoptosis Induction qHTS against the NCATS CANVASS Library (AID 1347360)
Procedure, shortened: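 Seed HPAF-II cells at 500/well in DMEM + 10% FBS, pin-transfer compounds, incubate 18 hours at 37 degrees C/5% CO2, add Caspase-Glo 3/7 reagent, wait 15 min, read luminescence.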

[6] = HEK293 12hr Apoptosis Induction qHTS against the NCATS CANVASS Library (AID 1347361)
Procedure, shortened: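 Cells are seeded, dosed with an 11-point compound series and incubated 12 hours. Caspase-3/7 activity is detected by luminescent DEVD-substrate reagent after 15 minutes at room temperature.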

[7] = system: NAD(P)H diaphorase (Clostridium kluyveri); experiment: Diaphorse counterscreen qHTS: Assay Interference Panel against the NCATS CANVASS Library (AID 1347362)
Procedure, shortened: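 Clostridium kluyveri diaphorase in PBS with 0.01% Tween-20 was preincubated 15 min at room temperature in the dark with compounds (11-point series). Resorufin fluorescence (ex 525/20, em 598/25) was read 5 min after adding resazurin/NADH.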

[8] = target: Luciferin 4-monooxygenase (Photinus pyralis) (UniProt P08659); experiment: Firefly luciferase counterscreen qHTS: Assay Interference Panel against the NCATS CANVASS Library (AID 1347363); also: series mostly up to about 57 µM
Luciferin 4-monooxygenase (Photinus pyralis), sequence (P08659 whole entry, looked up): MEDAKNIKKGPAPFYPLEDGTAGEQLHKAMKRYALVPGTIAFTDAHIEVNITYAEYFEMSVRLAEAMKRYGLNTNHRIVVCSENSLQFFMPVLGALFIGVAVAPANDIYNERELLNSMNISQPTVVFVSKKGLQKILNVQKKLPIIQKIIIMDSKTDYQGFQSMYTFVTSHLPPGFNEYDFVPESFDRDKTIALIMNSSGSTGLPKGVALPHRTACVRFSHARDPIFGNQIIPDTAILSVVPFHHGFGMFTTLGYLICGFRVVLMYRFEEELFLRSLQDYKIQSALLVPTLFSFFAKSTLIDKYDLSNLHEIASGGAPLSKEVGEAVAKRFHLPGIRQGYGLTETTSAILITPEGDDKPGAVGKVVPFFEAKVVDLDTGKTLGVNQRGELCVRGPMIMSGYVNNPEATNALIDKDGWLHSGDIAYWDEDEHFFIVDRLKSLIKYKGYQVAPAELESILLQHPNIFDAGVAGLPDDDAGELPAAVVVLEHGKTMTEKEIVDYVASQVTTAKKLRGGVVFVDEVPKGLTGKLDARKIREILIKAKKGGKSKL
Procedure, shortened: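 Purified P. pyralis luciferase was added to compounds (11-point series) preincubated 15 min at room temperature with substrate containing 0.013 mM D-luciferin and 0.013 mM ATP; luminescence was read after 5 min.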

[9] = KB-3-1 Cancer Cell Toxicity qHTS against the NCATS CANVASS Library (AID 1347366); also: nearly all actives have a fitted effect of over 75% in size; also: potency is read from the fitted curve at half-maximal effect
Procedure, shortened: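 Luminescence from CellTiter-Glo (10 min, room temperature) measured KB-3-1 viability after 72 hr compound exposure at 37C. Cells were seeded at 500/well and tested in an 11-point series.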

[10] = G06 Cancer Cell Toxicity qHTS against the NCATS CANVASS Library (AID 1347368); also: nearly all actives have a fitted effect of over 60% in size; also: potency is read from the fitted curve at half-maximal effect
Procedure, shortened: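 ATP luminescence (CellTiterGlo) readout of cytotoxicity. Canine G06 glioma cells, 500/well, 72 hr incubation at 37C with compounds; bortezomib titration served as control.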

[11] = MCF7 Cancer Cell Toxicity qHTS against the NCATS CANVASS Library (AID 1347369); also: potency is read from the fitted curve at half-maximal effect
Procedure, shortened: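 Cells seeded at 500/well, then compound pinned. Plates incubated 72 hr at 37C, 5% CO2. CellTiterGlo added; luminescence read.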

[12] = qHTS for ATAD5 Antagonist screened against the NCATS CANVASS Library (AID 1347370); also: nearly all actives have a fitted effect of over 65% in size; also: potency is read from the fitted curve at half-maximal effect
Procedure, shortened: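 HEK293T-ATAD5 luc reporter, 2000 cells/well; 5hr attach; cpd + 10 uM 5-FUrd; 16hr 37C, 5% CO2. Readouts: CellTiter-Fluor fluorescence (1hr), then Amplite luciferase luminescence (30min RT).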

[13] = J3T Cancer Cell Toxicity qHTS against the NCATS CANVASS Library (AID 1347371); also: potency is read from the fitted curve at half-maximal effect
Procedure, shortened: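 Dog glioma J3T, 500 cells/well; cpd 11-pt qHTS; 72 hr, 37C/5% CO2; CellTiterGlo ATP luminescence readout.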

[14] = 10-beta competent E. coli microbial cell viability qHTS against the NCATS CANVASS Library (AID 1347376); also: series mostly up to about 46 µM
Procedure, shortened: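 Luminescence from BacTiter-Glo ATP detection served as the viability read-out; bacteria (0.2 OD) had been incubated overnight at 37C with pin-transferred compounds at 11 concentrations.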

[15] = qHTS for H2AX Agonists against the NCATS CANVASS Library (AID 1347378);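 also: phospho-H2AX S139 level in CHO-K1 lysates by TR-FRET emission ratio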
Procedure, shortened: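 CHO-K1, 1000 cells/well, o/n 37C; cpd several conc, 3 hr 37C, 0.76% DMSO; lyse 30 min RT; cryptate anti-pH2AX(S139) + d2 anti-H2AX, 24 hr RT; HTRF 665/620.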

[16] = qHTS for Inflammasome Signaling Inhibitors: IL-1-beta AlphaLISA screen against the NCATS CANVASS Library (AID 1347379);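 also: human THP-1 cells primed with LPS then triggered with ATP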
Procedure, shortened: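 THP-1, 1 hr compound pre-incubation, then LPS 250 ng/mL + ATP 1.25 mM (final); 16 hr total with compound; IL-1B AlphaLISA, ex 680/em 615 nm; 11-point qHTS, up to 57.5 uM final.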

[17] = Inflammasome Signaling qHTS Counterscreen: IL-1-beta AlphaLISA counterscreen against the NCATS CANVASS Library (AID 1347381);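 also: cell-free check with purified IL-1β in medium and no THP-1 cells; series mostly up to about 57 µM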
Procedure, shortened: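 Here, no cellular stimulation occurs; compounds in an 11-point series meet 4 pg purified IL-1-beta directly. Bead-based AlphaLISA detection follows (1 h acceptor/antibody, then 30 min donor, dark, room temperature), with excitation at 680 nm.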

[18] = Cytotoxicity qHTS for assessment of Hepg2 cells membrane integrity screened against the NCATS CANVASS Library (AID 1347387)
Procedure, shortened: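 LDH release read by fluorescence (560 nm ex/590 nm em) after CytoTox-ONE addition and 10 min RT; signal tracks lysed cells. HepG2, 2000 cells/well, plated overnight; compound 5 hr, 37C, 5% CO2, final 0.59 nM - 46 uM, 11 points.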

[19] = qHTS for activators of dead-cell proteases activity screened against the NCATS CANVASS Library (AID 1347392);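 also: luminescence from protease leaking out of membrane-damaged cells cleaving impermeant substrate; rising signal means more cytotoxicity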
Procedure, shortened: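 Cytotoxicity in HepG2 cells was assessed by released protease cleaving AAF-aminoluciferin, with luminescence as signal. Exposure lasted 5 h at 37C across an 11-point series.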

[20] = Redox Reaction Profiling qHTS: Assay Interference Panel against the NCATS CANVASS Library (AID 1347401)
Procedure, shortened: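 Quantitative HTS over an 11-point series was run in HEPES pH 7.3 with 50 mM NaCl, 200 uM DTT and 5 uM resazurin. Initial and 15-min resorufin fluorescence readings were taken.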

Measured: Potency

C=C1C[C@]23C=CC(=O)[C@@](C)(CCCC(C)C(=O)N[C@@H](CO)C(=O)O)[C@@H]2C[C@@H]1CC3 (some centres undefined)
inactive: all assays above

CN1CC[C@@]23c4ccccc4N[C@@H]1[C@@]21CCN(C)[C@@H]3Nc2ccccc21
not listed: [10] | [16]
inactive: all other assays above

COc1c(O)cc(O)c2c(=O)cc(-c3ccccc3)oc12
not listed: [9] | [16]
inactive: all other assays above

COc1cc2ccc(=O)oc2c(O)c1O[C@@H]1O[C@H](CO)[C@@H](O)[C@H](O)[C@H]1O
active: [10] 8.12 µM
not listed: [16]
inactive: all other assays above

CO[C@@H](C[C@@H](C)[C@@H](O)/C=C/C=C/CNC(=O)C(C)(C)[C@H](O)\C(C)=C/C=C\C=C\Cc1cnco1)[C@]1(O)[C@@H](C)C(=O)N(C)[C@@]12COC2=O
inactive: all assays above

C[C@@]1(CCC(=O)Nc2c(O)ccc(C(=O)O)c2O)C(=O)C=C[C@]23C[C@H]4C[C@H](O[C@@]4(C)C2)C31 (some centres undefined)
inactive: all assays above

COc1ccc(-c2oc3cc(OC)cc(OC)c3c(=O)c2O)cc1
active: [10] 9.35 µM
not listed: [12]
inactive: all other assays above

C[C@@]12C[C@@H](C[C@@H]3C(=O)O[C@@H](c4ccoc4)[C@H](OC(=O)c4ccccc4)[C@@H]31)OC2=O
inactive: all assays above

C=C(C)C(=O)O[C@H]1C[C@@]2(C)OC(=CC2=O)/C(C)=C\[C@H]2OC(=O)C(=C)[C@H]12
active: [2] 2.96 µM | [4] 2.96 µM | [9] 3.32 µM | [10] 2.09 µM | [11] 4.16 µM | [12] 2.95 µM | [13] 1.66 µM | [16] 1.37 µM
not listed: [6] | [15] | [18] | [19]
inactive: all other assays above

C[C@@]12CCC[C@@](C)(C(=O)OP(=O)(O)OC[C@H]3O[C@@H](n4cnc5c(N)ncnc54)[C@H](O)[C@@H]3O)[C@H]1C[C@@H](O)[C@@]13C[C@@H](CC[C@@H]21)[C@](C)(O)C3
active: [10] 14.8 µM | [13] 16.6 µM
not listed: [15] | [20]
inactive: all other assays above

O=C1CC(c2ccc(O)cc2)Oc2cc(O)ccc21 (centres undefined)
not listed: [8]
inactive: all other assays above

COC(=O)c1cccc2oc(-c3cccc4oc(-c5c(C)cccc5O)nc34)nc12
active: [12] 8.31 µM
not listed: [10]
inactive: all other assays above

CN1CC[C@]23c4ccccc4N[C@H]1[C@]21CCN(C)[C@H]3Nc2ccccc21
inactive: all assays above

CC(C)=CCC[C@]1(C)[C@H]2CC(=O)[C@@]3(CO3)[C@@H]1C2
inactive: all assays above

C=C1CCC2C(C)(C(=O)O)CCC(CC/C(C)=C/C(=O)NC(CCC(N)=O)C(=O)O)[C@@]2(C)C1 (some centres undefined)
inactive: all assays above

CN1C(=O)C(=O)N2C(=C[C@]3(c4c[nH]c5ccccc45)c4ccccc4N[C@H]23)C1=O
inactive: all assays above

CC(CCC[C@]1(C)C(=O)C=C[C@@]23C[C@]4(C)O[C@@H](C[C@@H]4[C@H]2O)C31)C(=O)O (some centres undefined)
inactive: all assays above

O=C1OC(CCO)c2cccc(O)c21 (centres undefined)
not listed: [10]
inactive: all other assays above

C[C@@]12CCC[C@@](C)(C(=O)O)[C@H]1CC[C@@]13C[C@@H](CC[C@H]12)[C@](C)(O)C3
inactive: all assays above

O=C1c2c(O)cc(O)cc2OC(c2ccc(O)cc2)C1O (centres undefined)
not listed: [15]
inactive: all other assays above

C=C[C@]1(C)CC[C@@H]([C@H](C)C(=O)CC=C(C)C)O1
inactive: all assays above

COC(=O)[C@@]12Oc3cccc(O)c3C(O)=C1C(=O)C[C@H](C)[C@H]2O
inactive: all assays above

CC(C)=CCCC(C)(O)[C@H]1CC=C(C)C(O)C1 (some centres undefined)
inactive: all assays above
